Rab9 prom act = activators of Rab9 promoter; Huh7 Rab9 promoter-luciferase reporter, luminescence, 24 h; Potency, µM (series often up to 9.22 µM), inactives show at the highest dose activation, negative = inhibition, hits mostly activators; actives 2.8% (n = 320,000); note: % of control where 0% means no effect; nearly all actives have a fitted effect of over 60% in size
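Promoter activation is measured as luciferase luminescence in Huh7 cells stably transfected with a Rab9 promoter–luciferase construct, following 24 h compound exposure at 37 °C and 10 min reagent incubation at ambient temperature.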
ELG1 genotox = induces genotoxicity in HEK293T cells with luciferase-tagged ELG1. Potency, µM (highest dose often 46 µM), inactives show top-dose activity change, positive = activation, hits mostly activators. HEK293T ELG1-luciferase reporter, luminescence, 16 h. actives 1.3% (n = 330,000). AID 504466; note: % of control where 0% means no effect; nearly all actives have a fitted effect of over 60% in size
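16 hr compound incubation (37 °C, 5% CO2) of HEK293T cells carrying luciferase-tagged ELG1; luciferase then measured by ONE-Glo luminescence after 30 min at RT.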
NPC1 promoter act = activators of NPC1 promoter. Huh7 NPC1 promoter luciferase reporter, 24 h. Potency, µM (titrated, usually from 9.22 µM), without a hit: at the highest dose activation, hits mostly activators. actives 2.4% (n = 320,000). AID 485313; note: % of control where 0% means no effect; nearly all actives have a fitted effect of over 60% in size
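Luciferase expression driven by the NPC1 promoter was measured in stably transfected Huh7 cells after a 24 h compound incubation, using a luciferase reagent and a luminescence read.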
SMN2 splice up = SMN2 splice variant enhancement | HEK293 SMN2-luciferase splicing reporter, luminescence, 30-36 h | Potency, µM (series often up to 46.1 µM), without a hit: top-dose activity change, positive = activation, usual class: activators | actives 2.8% (n = 210,000); note: % of control where 0% means no effect; nearly all actives have a fitted effect of over 55% in size
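HEK293 cells carry an SMN2 minigene-luciferase reporter in which exon 7 inclusion puts luciferase in frame. Cells were seeded at 2000 cells/well, attached for 10-12 hours, then exposed to compounds for 30-36 hours at 37C before ONE-Glo luminescence.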
FLuc counter = firefly luciferase modulation, counter-screen for miR-21 project; P08659; actives 6.9% (n = 360,000); AID 588342; purified FLuc, Km substrates, luminescence inhibition; Potency, µM (titrated, usually from 57.5 µM), inactives show top-dose activity change, negative = inhibition, most hits filed as inhibitors;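 note: plate controls were vehicle for no effect and reference inhibitor for full effect; nearly all actives have a fitted effect of over 55% in size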
Target sequence (P08659 whole entry, looked up): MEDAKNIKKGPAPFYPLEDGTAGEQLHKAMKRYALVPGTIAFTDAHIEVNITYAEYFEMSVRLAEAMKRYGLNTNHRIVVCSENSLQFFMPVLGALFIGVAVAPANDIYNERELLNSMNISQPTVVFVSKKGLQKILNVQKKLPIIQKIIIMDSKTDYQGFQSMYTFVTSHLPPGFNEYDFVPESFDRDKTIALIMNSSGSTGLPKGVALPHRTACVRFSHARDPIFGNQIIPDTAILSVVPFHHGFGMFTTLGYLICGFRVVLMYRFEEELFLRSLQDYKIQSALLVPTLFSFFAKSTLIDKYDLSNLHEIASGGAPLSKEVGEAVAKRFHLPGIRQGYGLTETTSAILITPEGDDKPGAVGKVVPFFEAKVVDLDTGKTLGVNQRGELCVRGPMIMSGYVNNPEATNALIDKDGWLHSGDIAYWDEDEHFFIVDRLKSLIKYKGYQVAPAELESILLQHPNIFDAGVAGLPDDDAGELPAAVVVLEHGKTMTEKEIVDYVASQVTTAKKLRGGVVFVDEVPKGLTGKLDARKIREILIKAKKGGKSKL
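Biochemical qHTS of compounds, final roughly 60 µM downward over six points, against 10 nM purified firefly luciferase using Km concentrations of substrates (10 uM D-luciferin, 10 uM ATP) in Tris acetate pH 7.5 buffer; luminescence output.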
* marks the source's active call; other numbers are inactive results; [ ] = remark or other dose. Rows were chosen to be rich in hits. Some 7.4% of all compounds tested hit in one or more screens of this group. Calls come from the whole dose curve; as a rule, active = well fitted curve in the direction sought with a large enough effect; inconclusive = small, poorly fitted or top-dose-only effect, or another doubt; inactive = no such curve, though single readings can be large; an effect the other way counts as inactive or inconclusive. Potency is the fitted concentration of half-maximal effect.

Screening CCCCNc1c(-c2cccc(-c3ccc(OC)cc3)c2)nc2cc(C)ccn12 returned ELG1 genotox -8.4%.
`COc1ncc2nc(CCc3ccccc3)c(=O)n(C3CC3)c2n1` gave SMN2 splice up -8.0%.
Screening Cc1csc(NC(=O)c2cc3c(s2)CCCC3)n1 returned Rab9 prom act inconclusive, ELG1 genotox inconclusive, NPC1 promoter act 0.562µM* and FLuc counter 0.269µM*.
Screening CCCOc1ccc(/C=N/NC(=O)c2ccc(Cn3cc([N+](=O)[O-])cn3)o2)cc1 returned Rab9 prom act inconclusive, ELG1 genotox inconclusive, NPC1 promoter act 23.4%, SMN2 splice up -4.7% and FLuc counter 2.39µM*.
C(=N\Nc1nc2ccccc2[nH]1)/c1c[nH]c2ccccc12 was read as Rab9 prom act inconclusive, ELG1 genotox inconclusive, NPC1 promoter act inconclusive, SMN2 splice up inconclusive and FLuc counter 7.57µM*.
Cc1ccc(/C=N/NC(=O)c2n[nH]c3c2CCCC3)cc1 was read as Rab9 prom act -5.6%, ELG1 genotox 6.51µM*, NPC1 promoter act inconclusive and FLuc counter 2.39µM*.
Cn1cccc1C(=O)N1CCC2(CC1)CCN(c1ccccn1)CC2 was read as SMN2 splice up -45.9%.
Cc1ccc(NC(=O)CN(C)C(=O)c2ccccn2)cc1 was read as Rab9 prom act -1.1%, ELG1 genotox -0.6%, NPC1 promoter act -0.3% and FLuc counter -0.3%.
`COc1ccc(Cl)cc1NC(=O)c1cnc2sc(N3CCOCC3)nn2c1=O` gave FLuc counter -2.6%.
Screening COc1ccc(/C=C/C2=CC(C)(C)NC(=S)N2)cc1OC returned Rab9 prom act -4.6%, ELG1 genotox 2.1%, NPC1 promoter act 7.7%, SMN2 splice up -12.1% and FLuc counter -18.2%.
`C=CCSC1=N/C(=C\C=C\c2ccco2)C(=O)S1` gave Rab9 prom act 2.0%, ELG1 genotox 1.3%, NPC1 promoter act 5.8%, SMN2 splice up 7.4% and FLuc counter 13.5µM*.
For CCOc1ccc(N2C(=O)c3ccccc3NC2(C)CC)cc1 (stereo unspecified) the results were Rab9 prom act 3.55µM*, ELG1 genotox inconclusive and NPC1 promoter act inconclusive.
CCOc1ccc(/C=C2\N=C(c3cccs3)OC2=O)cc1OC was read as Rab9 prom act 1.9%, ELG1 genotox -0.7%, NPC1 promoter act -0.5%, SMN2 splice up 25.6% and FLuc counter -24.1%.
Screening Nc1ccc(-c2ccc(N)c(O)c2)cc1O returned SMN2 splice up -8.2%.
`Brc1cccc(Nc2nc(-c3cccnc3)cs2)c1` gave Rab9 prom act 21.3%, ELG1 genotox inconclusive, NPC1 promoter act inconclusive and FLuc counter 9.53µM*.
`COc1cc(OC)c2c(C)c(CC(=O)NCCc3ccccc3OC)c(=O)oc2c1` gave SMN2 splice up -4.0% and FLuc counter 0.7%.
For CC(=O)N1N=C(c2ccccc2)CC1c1cn(C)c2ccccc12 (stereo unspecified) the results were Rab9 prom act -5.4%, ELG1 genotox inconclusive, NPC1 promoter act -1.2%, SMN2 splice up 14.3% and FLuc counter 19µM*.
`COC(=O)c1cc(-c2cccc(OC)c2)n[nH]1` gave Rab9 prom act 14.9%, ELG1 genotox 10.0%, NPC1 promoter act 3.7%, SMN2 splice up inconclusive and FLuc counter inconclusive.
Screening CCNc1nc(NCC)nc(N/N=C/c2ccc(O)c(O)c2)n1 returned Rab9 prom act inconclusive, ELG1 genotox inconclusive, NPC1 promoter act 26.3%, SMN2 splice up inconclusive and FLuc counter 21.3µM*.
Screening CC1(C(=O)OCC(=O)Nc2ccc(C(N)=O)cc2)CC1(Cl)Cl (stereo unspecified) returned Rab9 prom act 1.3%, ELG1 genotox 7.7%, NPC1 promoter act -0.6%, SMN2 splice up 92.4% and FLuc counter 4.4%.
For COc1cc(OC)c(Nc2ncnc3onc(-c4cccc(Cl)c4)c23)cc1Cl the results were SMN2 splice up -1.1% and FLuc counter -2.8%.
Screening Cc1nc2scc(-c3ccccc3)c2c(=O)n1N returned Rab9 prom act -1.2%, ELG1 genotox -6.6%, NPC1 promoter act -0.7%, SMN2 splice up 7.9% and FLuc counter -1.0%.
For Oc1ccc(Nc2nc(-c3ccc(O)cc3)cs2)cc1 the results were Rab9 prom act -1.1%, ELG1 genotox 8.2µM*, NPC1 promoter act 0.8%, SMN2 splice up 22.4µM* and FLuc counter 7.57µM*.
`COc1ccc(CC(NC(=O)c2ccccc2)C(=O)NCC(=O)O)cc1` (stereo unspecified) gave Rab9 prom act 2.0%, ELG1 genotox -0.3%, NPC1 promoter act 0.7%, SMN2 splice up -18.1% and FLuc counter -0.4%.
`Cc1cc(NC(=O)c2ccc(Cl)cc2Cl)no1` gave Rab9 prom act 2.82µM*, ELG1 genotox inconclusive, NPC1 promoter act 1.41µM* and FLuc counter 8.49µM*.
For Oc1ccc(-c2cn3ccccc3n2)cc1 the results were Rab9 prom act 2.82µM*, ELG1 genotox inconclusive, NPC1 promoter act 2.24µM* and FLuc counter 5.36µM*.
Screening Clc1ccc(-c2nn3c(-c4ccccc4)nnc3s2)cc1 returned Rab9 prom act -9.4%, ELG1 genotox -1.8%, NPC1 promoter act -21.2%, SMN2 splice up -25.8% and FLuc counter -2.3%.
Screening COc1ccccc1OCC(=O)NCCS(=O)(=O)N1CCN(c2ccccc2OC)CC1 returned FLuc counter -2.6%.
`C/C=C/Cn1cccc(C(=O)Nc2ccc(OC)cc2)c1=O` gave Rab9 prom act inconclusive, ELG1 genotox 7.8%, NPC1 promoter act inconclusive, SMN2 splice up -20.8% and FLuc counter 23.9µM*.
`Cc1ccc(C2=NC(c3ccc(F)cc3)=Nc3ccc(C)cc3N2)cc1` gave SMN2 splice up 9.4% and FLuc counter -1.4%.
For COc1ccc(-n2ccc3ccccc32)cc1 the results were Rab9 prom act -1.6%[1.84 µM], ELG1 genotox -0.1%, NPC1 promoter act -7.2% and FLuc counter 23.9µM*.
For COCCNc1nnc(SC(C)C(=O)Nc2ccc(-c3nc4ccc(C)cc4s3)cc2)s1 (stereo unspecified) the results were Rab9 prom act 0.282µM*, ELG1 genotox inconclusive, NPC1 promoter act 1.58µM* and FLuc counter 3.01µM*.
Screening O=C(Nc1cccc(O)c1)c1noc2c1CCCCC2 returned Rab9 prom act inconclusive, ELG1 genotox inconclusive, NPC1 promoter act inconclusive, SMN2 splice up 9.7% and FLuc counter 0.953µM*.
For Cc1cccc(C(=O)Nc2cccc(OCc3cc(=O)n4ccccc4n3)c2)c1 the results were FLuc counter 4.4%.
`CCc1cccc(C)c1NC(=O)Cn1cnc2c1c(=O)n(C)c(=O)n2C` gave SMN2 splice up -15.3% and FLuc counter 1.9%.

Screening results as filed in PubChem.
